Bioassay records deposited in PubChem BioAssay by several laboratories.
A selection: hits, their analogues and other compounds. The true share with any hit is near 27%.
CYP2C9 act = CYP2C9 (human) activation; P11712; recombinant CYP2C9, luciferin-H conversion, luminescence; active compounds read high; factor 1 = untreated enzyme, 0 = blocked; activation factor at 5 µM; 96,000 compounds, 1.4% hits; AID 1024;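 active = activation factor of 2 or more for CYP2C9 at a 5 µM dose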;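 also: 0 = sulfaphenazole-blocked wells and 1 = vehicle-only wells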
CYP2C19 activ = activators of human cytochrome P450 2C19 | recombinant CYP2C19, luciferin-H EGE luminescence; active compounds read high; 0 = fully inhibited enzyme, 1 = untreated enzyme | P33261 | 96,000 tested, under 10 active | activation factor at 5 µM | AID 1025;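 active = activation factor of at least 2 at 5 µM in the primary screen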;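 also: 0 = wells with 2.5 mM tranylcypromine and 1 = vehicle-only wells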
Target sequence (P33261 whole entry, looked up): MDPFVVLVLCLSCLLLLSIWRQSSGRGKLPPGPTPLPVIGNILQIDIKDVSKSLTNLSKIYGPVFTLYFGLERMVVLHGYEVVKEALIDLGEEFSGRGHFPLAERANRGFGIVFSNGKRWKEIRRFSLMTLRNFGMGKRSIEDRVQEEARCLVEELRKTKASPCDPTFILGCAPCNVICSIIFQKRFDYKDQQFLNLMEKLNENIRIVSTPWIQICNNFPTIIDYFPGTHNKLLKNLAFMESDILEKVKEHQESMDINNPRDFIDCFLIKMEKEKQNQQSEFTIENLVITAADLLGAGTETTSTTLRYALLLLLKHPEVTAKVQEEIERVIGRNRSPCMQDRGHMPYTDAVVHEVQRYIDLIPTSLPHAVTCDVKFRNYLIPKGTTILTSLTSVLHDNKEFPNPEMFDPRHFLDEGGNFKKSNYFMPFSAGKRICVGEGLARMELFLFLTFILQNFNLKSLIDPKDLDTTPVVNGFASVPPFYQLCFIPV
CYP2C9 inh = human CYP2C9 inhibition. 96,000 compounds, 20% hits. inhibition, % at 5 µM. CYP2C9 Supersomes, luciferin-H conversion, luminescence. AID 777;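 active = blocking of liver enzyme CYP2C9 beyond about 50% at 5 µM, limit read from the data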
sEH inhibitor = soluble epoxide hydrolase (human) inhibition | AID 707 | 91,000 compounds, 0.34% hits | inhibition, % at 2 µM | recombinant human sEH enzymatic activity assay; in the data active = inhibition above about 80%
sEH act = increases human soluble epoxide hydrolase activity. P34913. purified human sEH enzymatic activity, activator screen. activation, % at 2 µM. 91,000 compounds, 0.04% hits. AID 717; in the data active = activation above about 37%
CYP2C19 inh = inhibitors of human CYP2C19; P33261; CYP2C19 Supersomes, luciferin-H EGE luminescence, 30 min; inhibition, % at 5 µM; 96,000 compounds, 21% hits;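 active = CYP2C19 inhibition above a set limit at 5 µM in the primary screen, cut at about 50% in these data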;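 also: plate controls were negative control wells for no effect and 2.5 mM tranylcypromine positive control for full effect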
An asterisk follows results filed as active; nt = no result given.

SMILES | CYP2C9 act | CYP2C19 activ | CYP2C9 inh | sEH inhibitor | sEH act | CYP2C19 inh
Cc1csc(SCC(=O)Nc2ccc(S(=O)(=O)N3CCCC3)cc2)n1 | 0.1 | 0.4 | 94* | 16 | -16 | 65*
CC1CCCN(C(=O)Cn2c(-c3nonc3N)nc3ccccc32)C1 (configuration not stated) | 0.8 | 0.6 | 22 | -6 | 7 | 36
Cc1cc(C)c(-c2cc(NC(=O)CSc3nncn3C)n(-c3ccccc3)n2)cc1C | 0.9 | 1 | 11 | -1 | 2 | 5
O=C(NCCN1CCN(c2ccccc2)CC1)c1ccc(NC(=O)C2CCCO2)cc1 (configuration not stated) | 1.1 | 0.5 | -5 | 0 | 0 | 52*
CCCn1nc([N+](=O)[O-])c(C(C#N)c2nc3ccccc3s2)c(Cl)c1=O (configuration not stated) | 0 | 1 | 99* | -3 | 5 | 5
Cc1cc(C)nc(/N=C/c2c(O)n(C)c(=O)n(C)c2=O)n1 | 1.1 | 1 | -5 | nt | nt | -4
COc1ccc(C(=O)c2c(C(F)(F)F)oc3c2C(=O)c2ccccc2C3=O)cc1OC | 0.6 | 0.3 | 43 | -10 | 9 | 67*
CS(=O)(=O)N(CC(N)=O)c1ccc2c(c1)OCO2 | 1.1 | 1.1 | -14 | 0 | -2 | -8
COc1cc(NS(=O)(=O)c2ccc(NC(C)=O)cc2)nc(OC)n1 | 0.8 | 1.1 | 15 | -25 | 22 | -13
CC(=O)OCC1OC(Sc2cccc3cccnc23)C(OC(C)=O)C(OC(C)=O)C1OC(C)=O (configuration not stated) | 1 | 1 | 5 | -8 | 9 | -1
CCC(=O)N1CCc2cc(Br)cc(S(=O)(=O)NCc3ccco3)c21 | 1.1 | 0.5 | -7 | nt | nt | 53*
COc1ccc(OC)c(/C=N/c2oc(-c3ccco3)c(-c3ccco3)c2C#N)c1 | 0.6 | 1.1 | 36 | -3 | 5 | -13
O=C(Cn1nnc(-c2ccccc2)n1)NCc1ccco1 | 1.1 | 0.4 | -12 | -18 | 18 | 61*
COc1cccc(/C=N/n2c(C)nc3ccccc3c2=O)c1O | 0.3 | 0.6 | 69* | nt | nt | 38
Cc1cc(N/C=C2\CCCCC2=O)no1 | 1.2 | 0.9 | -24 | 1 | -3 | 7
COc1ccc(CNC(=O)C2COc3ccccc3O2)c(OC)c1 (configuration not stated) | 0.9 | 0.2 | 5 | 33 | -34 | 78*
CCN(CC)C(=O)CN1C(=O)C2CC=C(Cl)CC2C1=O (configuration not stated) | 1 | 1 | -2 | -13 | 15 | 1
O=S(=O)(c1ccc(NCCc2c[nH]c3ccccc23)nc1)N1CCOCC1 | 0.7 | 0.5 | 28 | 0 | 0 | 51*
Cc1ccc(Nc2nc(Oc3ccc(OCc4ccccc4)nn3)nc(N3CCOCC3)n2)cc1 | 0.2 | 0.2 | 77* | -17 | 21 | 82*
Cc1ccc(NC(=O)Nc2ccccc2C(=O)NCc2ccccc2)cc1 | 0.9 | 1 | 14 | -4 | 1 | 3
CCOc1ccc(NC(=O)CCCOc2cc(=O)n(C)c3ccccc23)cc1 | 0.3 | 0.7 | 71* | 19 | -17 | 26
Cc1cc(NC(=O)c2cccc(COc3ccc(Br)cc3)c2)no1 | 1.1 | 0.9 | -9 | 11 | -12 | 14
Cc1cc(-c2nnc(-c3ccccc3)c(-c3ccccc3)n2)c(C)o1 | 0.3 | 0.8 | 71* | nt | nt | 24
COc1ccc(N(CN2C(=O)C3CC=CCC3C2=O)C(=O)c2ccco2)cc1 (configuration not stated) | 1.2 | 1.1 | -16 | 3 | -3 | -9
O=c1oc2ccccc2c(Nc2ccc(O)cc2)c1[N+](=O)[O-] | 0.7 | 0.7 | 32 | 3 | 0 | 34
SMILES | CYP2C9 act | CYP2C19 activ | CYP2C9 inh | sEH inhibitor | sEH act | CYP2C19 inh
COc1ccc(-c2nn(-c3ccccc3)cc2C(=O)NCCCn2ccnc2)cc1 | 0 | 0 | 98* | -12 | 11 | 96*
CCOC(=O)c1[nH]c(C)c(CCC(=O)OC)c1C | 0.9 | 0.6 | 11 | 6 | -3 | 45
COC(=O)COn1c(-n2nc(C)cc2C)nc2ccccc2c1=O | 0.8 | 1 | 22 | 3 | -3 | -2
CCCCN(C(=O)c1ccco1)c1nnc(-c2cc(OC)c(OC)c(OC)c2)s1 | 1.2 | 0.8 | -16 | -11 | 10 | 15
N#CC1=C(N)NC(SCc2ccc(Br)cc2)=C(C#N)C12CCCCC2 | nt | nt | nt | 38 | -37 | nt
COCCn1c(SCC(=O)Nc2ccc(Cl)cn2)nc2ccccc21 | 1.2 | 0.1 | -24 | 4 | -2 | 90*
O=S(=O)(Nc1ccc2c(c1)OCCO2)c1ccc(F)cc1 | 0.3 | 0.1 | 69* | 7 | -5 | 88*
